# Source: PubChem (Johns Hopkins Ion Channel Center)
# KCNQ2 block: rat KCNQ2 potassium channel inhibitors, primary screen, cell-based, CHO-K1, FluxOR thallium flux, B-score; Potassium voltage-gated channel subfamily KQT member 2 (Rattus norvegicus), O88943; 20 min; stronger effect = lower value; B-score at 10 µM; 310,000 compounds, 1.1% hits; AID 2156, 2009;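 active = fluorescence ratio B-score at most minus 3 library SDs, with starting brightness B-score within 2 library SDs, cut at about -5.5 in these data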
# KCNQ2 enhance: potentiators of rat KCNQ2 potassium channel. Potassium voltage-gated channel subfamily KQT member 2 (Rattus norvegicus), O88943. CHO-K1 KCNQ2, FluxOR thallium flux fluorescence; stronger effect = higher value. B-score at 10 µM. 310,000 compounds, 0.54% hits. AID 2239, 2010;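 active = fluorescence ratio B-score at least 3 SD of library B-scores, with initial fluorescence B-score within 3 of them, cut at about 5.3 in these data; same plate scores as AID 2156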;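 note: B-score of peak minus minimum over baseline fluorescence ratio after K+ and Tl+ stimulus; positive B-score means potentiation of KCNQ2 with more thallium influx and brighter signal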
# Kir21 confirm: mouse Kir2.1 channel blockers, retest, confirmation, cell-based, FluxOR thallium flux, duplicate; shares compounds with KCNQ2 enhance; AID 2032, 2009; 2,300 compounds, 41% hits; Tl flux remaining, % of negative control (stronger effect = lower value), % at 10 µM; Kir2.1-expressing cells, FluxOR thallium flux fluorescence; stronger effect = lower value;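 active = Primary-screen hit whose thallium flux fell at least 3 control SD below untreated wells in both duplicates, with normal baseline fluorescence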;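 note: 0% = blank wells without stimulus and 100% = stimulated no-compound controls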
# HEK293 Tl flux: parental HEK293 activity in Kir2.1 inhibitor counter-screen. shares compounds with KCNQ2 enhance. parental HEK293 cells, FluxOR thallium flux fluorescence; 0% = unstimulated blank wells. FluxOR signal as % of negative control (100 = no effect), % at 10 µM. 2,300 compounds, 19% hits;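 active = dye signal at least 3 control SD above or below untreated wells in both duplicates, raw fluorescence within 3, either direction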;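 note: percent is based on the flux ratio of peak minus minimum fluorescence over baseline F0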
# CHO-K1 ctr: nonspecific thallium flux increase in parental CHO-K1, confirmation, counter-screen for KCNQ2 potentiator project, cell-based, FluxOR thallium flux, duplicate. shares compounds with KCNQ2 enhance. parental CHO-K1 cells, FluxOR thallium flux fluorescence; zero = vehicle mean+3SD, 100% = vehicle-minus-blank window. activity increase over 3SD of controls, % at 10 µM. 1,200 compounds, 43% hits;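 active = signal rise of at least 3 SD above the untreated control mean, in both duplicate wells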;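 note: counter screen of KCNQ2 potentiator hits so any rise reflects channel-independent effects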
# KCNQ1 pot spec: human KCNQ1 channel potentiation off-target, confirmation, selectivity assay for KCNQ2 potentiator project, cell-based, CHO, FluxOR thallium flux. shares compounds with KCNQ2 enhance. CHO KCNQ1 stable, FluxOR thallium flux fluorescence; beyond 3SD, as % of vehicle-control signal. activation over 3SD threshold, % at 10 µM. 1,200 compounds, 28% hits;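 active = fluorescence ratio rise of at least 3 SD of vehicle wells above their mean, in both replicate wells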;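 note: 0% = vehicle mean plus 3 SD and 100% = vehicle minus unstimulated blank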
# KCNQ2 pot confirm: rat KCNQ2 channel potentiators, confirmation, cell-based, CHO, FluxOR thallium flux, duplicate. 1,200 compounds, 68% hits. AID 2287, 2010. shares compounds with KCNQ2 enhance. potentiation, less the hit threshold, % at 10 µM. CHO-KCNQ2 cells, FluxOR thallium flux fluorescence;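 active = fluorescence ratio rising 3 SD or more over the vehicle control mean in both replicates, plus primary screen hit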;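 note: peak minus minimum thallium fluorescence divided by baseline after K/Tl stimulus; 0% = vehicle mean plus 3 SD and 100% = vehicle minus unstimulated blank difference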
# Kir2-1 sel: mouse Kir2.1 channel activation off-target, confirmation, selectivity assay for KCNQ2 potentiator project, cell-based, HEK293, FluxOR thallium flux. shares compounds with KCNQ2 enhance. HEK293 Kir2.1, FluxOR thallium flux fluorescence. activity over 3SD threshold, % at 10 µM. 1,200 compounds, 2% hits. AID 2345, 2010;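 active = fluorescence ratio rise of at least 3 SD above the vehicle-control mean, seen in both replicates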;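 note: 0% = vehicle mean plus 3 SD and 100% = vehicle minus no-stimulus blank window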
# KCNQ2 W236L MoA: potentiators of retigabine-insensitive KCNQ2 W236L, mechanism study for KCNQ2 potentiator project, cell-based, rat KCNQ2 W236L, CHO, automated patch clamp; shares compounds with KCNQ2 enhance; current increase over 3SD of negative controls (%), stronger effect = higher value, % at 25 µM; 940 compounds, 10% hits; automated patch clamp current;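 active = current increase at least 3 SD of the untreated controls above them in both duplicate recordings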
# Target sequence (O88943 whole entry W236L, looked up): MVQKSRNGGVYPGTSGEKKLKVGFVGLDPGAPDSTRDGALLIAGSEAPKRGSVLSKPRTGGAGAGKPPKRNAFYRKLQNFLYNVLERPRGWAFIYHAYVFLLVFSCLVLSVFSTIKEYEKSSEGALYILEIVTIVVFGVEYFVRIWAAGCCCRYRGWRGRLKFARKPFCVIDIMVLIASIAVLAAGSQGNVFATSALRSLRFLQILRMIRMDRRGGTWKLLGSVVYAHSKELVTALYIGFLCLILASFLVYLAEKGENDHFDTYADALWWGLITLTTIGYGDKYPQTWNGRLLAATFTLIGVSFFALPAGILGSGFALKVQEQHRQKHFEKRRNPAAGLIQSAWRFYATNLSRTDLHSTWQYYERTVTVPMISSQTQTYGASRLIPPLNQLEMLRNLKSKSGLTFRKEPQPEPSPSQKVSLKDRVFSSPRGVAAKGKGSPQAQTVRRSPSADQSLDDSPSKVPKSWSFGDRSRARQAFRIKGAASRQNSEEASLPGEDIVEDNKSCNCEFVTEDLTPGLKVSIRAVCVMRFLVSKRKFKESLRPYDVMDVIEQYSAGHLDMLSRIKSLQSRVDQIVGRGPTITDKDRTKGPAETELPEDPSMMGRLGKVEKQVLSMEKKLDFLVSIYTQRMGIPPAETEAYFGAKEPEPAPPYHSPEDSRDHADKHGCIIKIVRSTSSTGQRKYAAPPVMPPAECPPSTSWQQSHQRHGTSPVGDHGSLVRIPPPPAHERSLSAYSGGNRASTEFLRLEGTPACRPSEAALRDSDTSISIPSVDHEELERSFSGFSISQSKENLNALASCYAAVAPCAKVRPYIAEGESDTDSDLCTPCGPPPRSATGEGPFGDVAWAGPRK
# * hit, by the source's call; i = inactive; · = no result given. Most compounds without a hit are left out; they make up all but 1.6% or so of the library.
SMILES,KCNQ2 block,KCNQ2 enhance,Kir21 confirm,HEK293 Tl flux,CHO-K1 ctr,KCNQ1 pot spec,KCNQ2 pot confirm,Kir2-1 sel,others
O=C(/C=C/c1ccc(F)cc1)N1CCN(c2ccccn2)CC1,i,0.01,·,·,·,·,·,·,
CCOC(=O)CSc1nc2ccccc2c(=O)n1CC,i,0.49,·,·,·,·,·,·,
COc1cccc(CNC(=O)C2CCN(S(=O)(=O)c3ccc(Br)s3)CC2)c1,i,7.31*,i,i,-4.6,-23.1,9.6*,-48.2,KCNQ2 W236L MoA=i
CCOC(=O)N1CCN(C(=O)/C(=C/c2cccs2)NC(=O)c2ccc(OC)c(OC)c2)CC1,i,1.21,·,·,·,·,·,·,
Cc1ccc(C(=O)C(OC(=O)CN2C(=O)c3ccccc3C2=O)c2ccccc2)cc1C (centres undefined),i,7.48*,i,i,-18.6,-17.6,-2.3,-20.1,KCNQ2 W236L MoA=i
CNC(=O)c1ncnnc1N(C)C(=O)NCc1ccccc1,i,9.8*,i,i,0.9*,-20.9,-13.1,-40.5,
COc1ccc(-c2cc(=O)c3cc(OC)ccc3o2)cc1,i,0.36,·,·,·,·,·,·,
CC(C)(C)OC(=O)N1Cc2ccccc2C[C@H]1C(=O)NCC(=O)NC1CCCCC1,i,·,·,·,·,·,·,·,
NC1=NC[C@H](Cc2ccccc2)N1CCCCC1CCCCC1,i,·,32.0%*,i,·,·,·,·,
O=[N+]([O-])c1ccc(Sc2nccn2Cc2ccccc2)c([N+](=O)[O-])c1,i,·,51.5%*,i,·,·,·,·,
CNC[C@@H](Cc1ccccc1)NC[C@@H](CC1CCCCC1)NCCCc1ccccc1,-6.16*,-6.16,i,i,·,·,·,·,
CCc1cc(C(=O)OC)c(NC(=O)CN2CCN(C(=O)c3ccco3)CC2)s1,i,1.64,·,·,·,·,·,·,
O=C(CSc1nnc(-c2cccnc2)n1Cc1ccco1)c1ccc2ccccc2c1,i,·,·,·,·,·,·,·,
COc1cc(NC(=O)COc2ccc(Cl)cc2)ccc1NC(=O)C(C)C,i,·,·,·,·,·,·,·,
Oc1c(Br)cc(Br)cc1/C=N/Nc1ccc(Cl)nn1,i,10.6*,i,i,-10.5,-17.8,12.7*,-12.1,KCNQ2 W236L MoA=i
O=C(NCc1ccc2c(c1)OCO2)c1ccc(N2CCCCCC2)c([N+](=O)[O-])c1,i,2.51,·,·,·,·,·,·,
O=C(NCC(=O)N1CCC2(CC1)NCCc1[nH]cnc12)c1ccc2ccccc2c1,i,·,·,·,·,·,·,·,
CCC(C(=O)OCC(=O)NC(=O)c1ccccc1OC)c1ccccc1 (centres undefined),i,·,69.5%*,i,·,·,·,·,
CC(C)(C)C(=O)Nc1c2c(nn1-c1ccc(F)cc1)CSC2,i,0.03,·,·,·,·,·,·,
Cc1cc(OC(C)C(=O)NNC(=O)Nc2ccc(F)cc2F)cc(C)c1Cl (centres undefined),i,7.5*,i,i,-4.2,-11.2,-2.9,-28.9,KCNQ2 W236L MoA=i
CCCn1nc(NC(=O)CC(C)C)c2cc3cccc(C)c3nc21,i,5.35*,i,i,-18.6,-32.1,-19.8,-41.2,
CCOC(=O)C1(CCCc2ccccc2)CCN(S(C)(=O)=O)CC1,i,0.2,·,·,·,·,·,·,
N#C/C(=C\c1cccc(Oc2ccccc2)c1)C(=O)N1CCOCC1,-6.37*,-6.37,35.5%*,i,·,·,·,·,
CC(C)(C)c1ccc(C(=O)NC(=S)N2CCCC2)cc1,i,2.1,·,·,·,·,·,·,
O=C1NCCN/C1=C\C(=O)c1cccc(Br)c1,i,·,·,·,·,·,·,·,
SMILES,KCNQ2 block,KCNQ2 enhance,Kir21 confirm,HEK293 Tl flux,CHO-K1 ctr,KCNQ1 pot spec,KCNQ2 pot confirm,Kir2-1 sel,others
Cc1ccccc1Nc1nc(N)nc(CCl)n1,i,·,·,·,·,·,·,·,
CC(CNc1nc2ccccc2n2cnnc12)c1ccccc1 (centres undefined),i,0.02,·,·,·,·,·,·,
Cc1noc(C)c1CS(=O)(=O)c1ccc([N+](=O)[O-])cc1,i,0.73,·,·,·,·,·,·,
c1csc(-c2nn3cnnc3c3ccccc23)c1,i,0.52,·,·,·,·,·,·,
Cc1cccc2cc(C(c3nnnn3Cc3ccccc3)N3CCN(C)CC3)c(=O)[nH]c12 (centres undefined),i,·,·,·,·,·,·,·,
CC1CCC(NC(=O)CCS(=O)(=O)c2ccc3c(c2)NC(=O)C(C)S3)CC1 (centres undefined),i,1.12,·,·,·,·,·,·,
O=C(Nc1ccnn1C1CCN(Cc2cc3ccccc3[nH]2)CC1)C1CCOC1 (centres undefined),i,5.72*,i,i,-8.6,1.5*,42.2*,-35.3,KCNQ2 W236L MoA=i
Cc1c(N2C(=O)/C(=C\c3ccccc3O)SC2=S)c(=O)n(-c2ccccc2)n1C,i,17.8*,i,343.0%*,114.2*,-12.9,40.4*,-7.5,KCNQ2 W236L MoA=i
CC(C)(C)OC(=O)N1CCC[C@H]1c1nnc(SCc2cccc(Cl)c2)o1,i,·,54.0%*,i,·,·,·,·,
CCS(=O)(=O)c1ccc(N=Nc2ccc(O)c3ncccc23)c(OC)c1,i,0.63,·,·,·,·,·,·,
CC(=O)c1cccc(Nc2c3c(nc4ccccc24)CCC3)c1,i,·,·,·,·,·,·,·,
COCCn1c(N)c(Sc2ccc(Cl)cc2)c(=O)[nH]c1=O,i,1.08,·,·,·,·,·,·,
CC1(C)Nc2ccc(O)cc2-c2c1ssc2=S,i,·,40.0%*,i,·,·,·,·,
Cc1ccc(C(C)NC(=O)c2ccc3c(c2)OCO3)cc1C (centres undefined),i,10.2*,i,i,-16.9,-2.4,51.5*,-31.5,KCNQ2 W236L MoA=i
